Test results: PubChem BioAssay AID493083 (Broad Institute, 2011)
Screen size: about 2,400 compounds; about 95 (4%) were called active. Inconclusive results (about 3%) are left out.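 Rule for the calls: active = compounds lowering signal whose fitted AC50 is at most ten times the top tested dose; inconclusive = flat fit with moderate inhibition, or poor curve fit; inactive = the rest.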 Not all results are given here. Potency and affinity values are given separately.

test: decrease of heat-induced HSF-1 GFP reporter, dose response, NIH3T3 R4 cells, GFP/RFP, cherry-pick, set 3 (AID 493083); conditions: NIH3T3 R4 HSF-1 GFP reporter, heat shock, 48 h; series mostly up to 19.5 µM; activity change, negative = inhibition: at the top concentration;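 note: 0% = neutral control wells and -100% = didemnin B positive control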

Activity change, negative = inhibition, inactive:
NS(=O)(=O)c1ccc(CCNC(=O)c2ccc(C#CC3(O)CCCCC3)cc2)cc1 -11%
COc1cccc(/C=N/NC(=O)c2cnccn2)c1 -11.7%
CC1CCN(CC(=O)c2cccs2)CC1 -0.687%
N/C(=N\OC(=O)Cc1ccccc1[N+](=O)[O-])c1cccnc1 -2.18%
Cc1ccc(S(=O)(=O)c2ccc(Oc3ccccc3)cc2)cc1 6.62%
COc1cc(NS(=O)(=O)c2ccc(C)cc2)c2ncccc2c1 152%
O=C(Cc1ccc(O)cc1)NC1CCCCCC1 2.64%
Fc1ccc(-c2nc3c(-c4ccc(Cl)cc4)cnn3cc2CCN2CCOCC2)cc1 6.99%
COc1ccc(-n2cc([N+](=O)[O-])c(=O)c3ccc(Cl)cc32)cc1 -4.31%
O=[N+]([O-])c1ccc(O)c(C=Nc2ccc3oc(Cc4ccc(Cl)cc4)nc3c2)c1 2.32%
CC(=O)c1ccc(OCC(O)CN2CCN(Cc3ccc4c(c3)OCO4)CC2)cc1 (configuration not stated) -11.3%
COc1ccc(C(=O)NC(=S)NNC(=O)c2ccco2)cc1 -5.87%
CNC(=S)N(CCc1c(C)[nH]c2ccc(C)cc12)Cc1cc(OC)c(OC)c(OC)c1 6.85%
CC1CCC2(CC1)N=C(N)Nc1nc3ccccc3n12 (configuration not stated) 22.7%
COc1ccc(C(=O)NNC(=O)c2ccccn2)cc1 1.89%
COc1ccc(OC)c(-c2cc(C(=O)N/N=C/c3cc(OC)c(OC)cc3OC)c3ccccc3n2)c1 6.57%
CC(C)Nc1nnc(Sc2ccc(Cl)cc2[N+](=O)[O-])s1 6.78%
Cc1ccc2nc(CSc3nc(C)ccc3C#N)[nH]c2c1 5.73%
CC(/C=C/c1ccc2c(c1)OCO2)=N/NC(=O)c1ccncc1 25.8%
COCCN(C(=S)Nc1c(C)cccc1C)C(C)c1cccnc1 (configuration not stated) -2.92%
COCCCn1c(-c2ccco2)nc2ccccc2c1=O -0.204%
N#Cc1c(N)n(-c2ccccc2N)c2nc3ccccc3nc12 -3.31%
COc1ccccc1C(=O)NCC(=O)N/N=C/c1ccc2c(c1)OCO2 3.39%
NS(=O)(=O)c1ccc(NC2=CC(=O)C(=O)c3ccccc32)cc1 -26%
CN(Cc1nc(-c2ccccc2)no1)C(=O)c1ccc2c(c1)OCO2 2.75%
COc1cccc(-c2c(NC(C)=O)n(C)c3ccccc3c2=O)c1 -3.87%
COc1ccc(NC(=O)c2cc(CN3C(=O)c4ccccc4C3=O)ccc2OC)cn1 3.72%
COc1ccc(/C=N/NC(=O)c2cc(-c3cccn3C)n[nH]2)cc1OC 1.97%
C=CCn1c(CCCNC(=O)C(C)(C)C)nc2ccccc21 5.13%
Cc1ccc(NC(=S)NC2CC3CCC(C2)N3Cc2ccco2)cc1C (configuration not stated) 2.77%
COc1ccc(N2CCN(C(=O)c3ccc(NS(=O)(=O)c4ccccc4)cc3)CC2)cc1 21.2%
COC(=O)c1cc2ccsc2n1Cc1nc(-c2ccc(Cl)cc2)oc1C 3.21%
COc1ccccc1/C=C/CN1CCC(Oc2cc(C(=O)NC3CC3)ccc2OC)CC1 7.7%
CC(NO)/C(=N\O)c1cccs1 (configuration not stated) 1.92%
COC(=O)C1=C(C(=O)OC)[C@@H]2N(C)c3ccccc3[C@@]23C[C@@H](C(=O)OC)N(C(=O)CC(C)C)C3=N1 0.888%
CCN1CCN(CCNC(=O)CCCCCn2c(=O)[nH]c3cc(C(=O)OC)ccc3c2=O)CC1 -7.53%
O=C(COC(=O)c1ccccc1SCC(=O)N1CCCC1)NC1CCS(=O)(=O)C1 (configuration not stated) 1.73%
Cc1ccc(S(=O)(=O)N2CCCC(C(=O)NCCc3ccc4c(c3)OCO4)C2)cc1 (configuration not stated) 13.8%
FC(F)Oc1ccc(NC(=S)NNc2ccnc3cc(Cl)ccc23)cc1 39.7%
Cc1ccc(-n2ncc(Br)c(Br)c2=O)cc1 -70.3%
CCc1ccc(C(=O)Cn2ncc(Cl)c(Cl)c2=O)cc1 -74.6%
CCCCCn1c(SCC(=O)CC(=O)OCC)nc2cc(C(=O)N3CCC(C(N)=O)CC3)ccc2c1=O -1.23%
CC(=O)Nc1cc[n+](C(C)C(=O)c2ccccc2)cc1 (configuration not stated) -10.5%
COc1cccc(-n2ccnc2SCC(=O)Nc2ccccc2F)c1 9.89%
O=C(CCc1ccccc1)Nc1cccc([N+](=O)[O-])c1 9.15%
O=C(NN=C1CCCCCCCCCCC1)c1ccccc1F 4.34%
COc1ccc(-n2nc(C(=O)NCC(=O)NCc3ccccc3OC)c3ccccc3c2=O)c(OC)c1 -1.43%
O=C(NC1CCCCC1)C(c1ccco1)N(C(=O)c1csnn1)c1ccc(Cl)cc1 (configuration not stated) 0.074%
CCC(C)NC(=O)C1(C)CCC(=O)N1Cc1ccccc1OC (configuration not stated) -0.568%
O=C(O)CSc1nc(-c2ccccc2)nc2c1oc1ccccc12 -7.46%
CNC(=O)c1ccsc1NC(=O)c1ccc(Cl)s1 -0.254%
Cc1ccc(OCC(=O)NCCNC(=O)c2ccco2)cc1C -0.642%
CCCCn1c(SCC(=O)NCc2ccco2)nc2c(sc3ccccc32)c1=O -2.75%
COc1ccc(C2=NN(S(C)(=O)=O)C(c3cccs3)C2)cc1OC (configuration not stated) 0.996%
O=C(CCl)N1N=C(c2cccs2)CC1c1ccco1 (configuration not stated) 111%
COc1c([N+](=O)[O-])c(=O)oc2ccccc12 -1.45%
Cn1c(=O)c2ccccc2n(Cc2ccccc2Cl)c1=O 62.4%
C/C(=N\NC(=O)c1nnn(-c2nonc2N)c1C(C)C)c1ccncc1 -3.27%
COc1ccc(/C=N/NC(=O)Nc2cccc3nsnc23)cc1OC 12.9%
COc1ccc(CNC(C)CCc2ccccc2)cc1 (configuration not stated) -3.43%
CCOc1ccc(NC(=O)CN(C)C(=O)c2ccc(N3CCCC3)c([N+](=O)[O-])c2)cc1OCC 4.14%
COc1cccc(N2CCN(C(=S)Nc3cc(C)cc(C)c3)CC2)c1 -4.49%
CC(CCCC(C)(C)O)NC(=O)c1ccc2oc(CCc3ccccc3)nc2c1 (configuration not stated) 1.71%
COc1ccc(NC(=O)CCc2nnc3ccc(N4CCC(C)CC4)nn23)cc1OC -0.697%
O=C(O)c1cccc(NC(=S)N/N=C/c2cccnc2)c1 -3.91%
CCc1cccc2c(C(=O)COC(=O)c3ccc([N+](=O)[O-])s3)c[nH]c12 4.77%
CNC(=S)N/N=C/c1ccc(-c2cccc(C(=O)O)c2)o1 -2.88%
CCOc1ccc(NC(=O)CCCNC(=O)Cn2cnc3sc(C)c(C)c3c2=O)cc1 -1.07%
CCC(=O)n1nc(-c2cccnc2)nc1NCc1cccs1 -3.19%
COc1ccc(N=Cc2c(O)ccc3ccccc23)cc1 69.2%
O=C1CCCN1CCC1CCN(C(=O)Nc2ccccc2)CC1 -0.501%
CC(C)CCNC(=O)c1ccc2c(SCC(=O)O)c3c(nc2c1)CCC3 -3.07%
COc1ccc(OC)c(NC(=O)C2CCCN(S(=O)(=O)c3c(C)nn(C)c3C)C2)c1 (configuration not stated) -0.401%
O=C(NCc1ccncc1)C(=O)Nc1nc(C23CC4CC(CC(C4)C2)C3)cs1 33.4%
Cc1cccc(C)c1NC(=O)c1cccnc1 -2.88%
COc1ccc(C)c2sc(NC(=O)C3=COCCO3)nc12 -4.67%
Cc1ccc(N2C(=O)N(CC(=O)NC(N)=O)C(=O)C2C)cc1 (configuration not stated) -1.14%
COc1cccc(Nc2ccc(C(=O)O)cc2N)c1 -0.631%
Cn1c(=O)c2c(ncn2CC(=O)Nc2cccc(S(=O)(=O)Nc3ccccc3F)c2)n(C)c1=O 8.04%
C/C(=N\NC(=O)c1c(C)nc2ccccn12)c1ccc(C(C)(C)C)cc1 8.05%
CCOC(=O)c1c(N2CCCCC2)c2ccccc2[nH]c1=O 2.34%
CCOC(=O)c1c(C)[nH]c(C)c1S(=O)(=O)NCCc1cccs1 3.28%
CC(C)(C)c1ccc(/C=N/N2C(=O)CSC2=S)cc1 -1.35%
O=C(NCCN1CCCCC1)Nc1ccccc1Cl -12.4%
NNC(=S)Nc1ccccc1Cl -2.15%
CC(C)C(=O)Nc1cccc(-c2nc3ncccc3o2)c1 -3.12%
CC(=O)Nc1nn(C)c2nc(C)cc(C)c12 -7.96%
Cc1cc(C)c(NC(=O)Nc2ccc3c(c2)OCO3)c(C)c1 10.5%
O=C(/C(=C(\[O-])c1ccccc1)[n+]1ccc2ccccc2c1)c1ccc([N+](=O)[O-])cc1 -3.91%
CCOC(=O)c1sc(NC(=O)Nc2ccccc2F)nc1C 2.48%
CCOC(=O)Cc1cnc(NC(=O)c2ccccc2)s1 14.6%
N#Cc1cccc(C#N)c1Oc1ccc(S(=O)(=O)Nc2ccc(Cl)cc2)cc1 27.6%
CCOC(=O)CCCNS(=O)(=O)c1c(C)ccc2nsnc12 -5.83%
COc1ccc(-n2c(C)c(C(C)=O)c(C(C)=O)c2C)cc1 -9.69%
COc1ccc(/C=C/C(=O)NC(=S)NCCc2ccc(OC)c(OC)c2)cc1 0.071%
O=C(O)C1CCC(=O)N(C2CCCCC2)C1c1ccccc1Cl (configuration not stated) -8.3%
O=C(CC1C(=O)NCCN1Cc1ccccc1F)NC1CCCCCC1 (configuration not stated) -11.2%
Cc1nn(-c2ccccc2Cl)c(Cl)c1/C=N/Nc1nc2ccccc2s1 8.96%
COc1ccccc1-c1nnc(SC2CCc3ccccc3NC2=O)s1 (configuration not stated) 16.7%
N#CCCn1nnc(-c2ccccc2F)n1 -4.93%
Cc1ccccc1OCC(=O)Nc1ccc2c(c1)C(=O)N(CCC(=O)O)C2=O -0.08%
O=[N+]([O-])c1ccc(Nc2ccc(F)cc2)cc1 0.888%
COc1nnc(-c2ccc(C(=O)N3C[C@@H]4C[C@H](C3)c3cccc(=O)n3C4)cc2)c2ccccc12 -9.99%
COc1ccc(S(=O)(=O)N2CCCC2)cc1C(C)C 3.89%
O=C(N1CCCCC1)N1CCN(S(=O)(=O)c2ccccc2)CC1 5.28%
CCN(C1CCS(=O)(=O)C1)S(=O)(=O)c1cccs1 (configuration not stated) -2.59%
Cc1ccnc(NC(=O)CS(=O)(=O)c2ccccc2)c1 0.818%
Cc1c(Cl)cccc1NC(=O)CS(=O)(=O)c1ccccc1 -2.14%
Cc1ccccc1OCCC(=O)OCC(=O)N1c2ccccc2NC(=O)C1(C)C -1.03%
Cc1c(-c2nc(-c3ccc(C(C)(C)C)cc3)no2)n(C)oc1=O 1.67%
O=C(NCc1ccncc1)c1ccc(Cl)c(S(=O)(=O)N2CCOCC2)c1 16.6%
CCOC(=O)c1cnc2ccc(C(=O)OC)cc2c1NCCCN1CCOCC1 -0.453%
